Experimental data as given in PubChem BioAssay (NCATS).
Inconclusive results are not listed. Activity calls are given as the source filed them. Calls come from the whole dose curve; as a rule, active = well fitted inhibition curve with a large enough effect; inconclusive = small, poorly fitted or top-dose-only effect; inactive = flat fitted curve, though single readings scatter.

Tests used:
Assay in all cases: qHTS profiling for inhibitors of Plasmodium falciparum proliferation (AID 504749); note: nearly all actives have a fitted effect of over 60% in size
Conditions in all cases: P. falciparum in erythrocytes, SYBR Green DNA, 72 h; series mostly up to 28.7 µM
[1] = system: CP291
Method in brief: (§1)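 Readout was DNA-dye fluorescence from lysed cultures, ex 485/em 535 nm. Parasitized red cells had grown 72 h with compound; data scaled between 0.29 uM artemisinin and DMSO wells and corrected using vehicle-only plates.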

[2] = system: CP297
Method in brief: as §1

[3] = system: CP315
Method in brief: as §1

[4] = system: CP325
Method in brief: as §1

[5] = system: CP329
Method in brief: as §1

[6] = system: CP335
Method in brief: as §1

[7] = system: DFO2036
Method in brief: as §1

[8] = system: DIV14
Method in brief: as §1

[9] = system: DIV17
Method in brief: as §1

[10] = system: CP305
Method in brief: as §1

Measured: Potency
Potency is the fitted concentration of half-maximal effect.

COc1c(N2C[C@@H]3CCCN[C@H]3C2)c(F)cc2c(=O)c(C(=O)O)cn(C3CC3)c12
inactive: [1] | [2] | [3] | [4] | [5] | [6] | [7] | [8] | [9]

COC(=O)C[C@](O)(CCCC(C)(C)O)C(=O)O[C@@H]1C(OC)=C[C@]23CCCN2CCc2cc4c(cc2[C@H]13)OCO4
active: [1] 33.8 nM | [2] 16.9 nM | [10] 33.8 nM | [3] 23.9 nM | [4] 33.8 nM | [6] 21.3 nM | [7] 22.4 nM | [8] 26.9 nM | [9] 23.9 nM

Nc1ccn([C@@H]2O[C@H](CO)[C@H](O)C2(F)F)c(=O)n1
active: [1] 4260 nM | [2] 6750 nM | [10] 5360 nM | [3] 8490 nM | [4] 2390 nM | [5] 5360 nM | [6] 2390 nM | [7] 282 nM | [8] 849 nM | [9] 953 nM

Nc1ccn([C@@H]2CS[C@H](CO)O2)c(=O)n1
inactive: [1] | [2] | [10] | [3] | [4] | [5] | [6] | [7] | [8] | [9]

Nc1ccc(S(=O)(=O)Nc2ncccn2)cc1
inactive: [1] | [2] | [10] | [4] | [5] | [6] | [7] | [8] | [9]

CN1c2cc(O)c(N=NC(N)=O)cc2CC1S(=O)(=O)O (stereo not given)
inactive: [1] | [2] | [10] | [3] | [4] | [5] | [6] | [7] | [8] | [9]

CCC1=C[C@@H]2CN(C1)Cc1c([nH]c3ccccc13)[C@@](C(=O)OC)(c1cc3c(cc1OC)N(C)[C@@H]1[C@@](O)(C(=O)OC)[C@H](OC(C)=O)[C@]4(CC)C=CCN5CC[C@]31[C@@H]54)C2
active: [1] 3010 nM | [2] 3790 nM | [10] 3010 nM | [3] 3790 nM | [4] 3790 nM | [5] 3010 nM | [6] 1690 nM | [7] 2510 nM | [8] 3790 nM | [9] 3790 nM

CC(C)(C)NC(=O)[C@H]1CN(Cc2cccnc2)CCN1C[C@@H](O)C[C@@H](Cc1ccccc1)C(=O)N[C@H]1c2ccccc2C[C@H]1O
active: [1] 15100 nM | [10] 13500 nM | [6] 12000 nM | [8] 13500 nM

CC1(C)O[C@@H]2C[C@@H]3[C@H]4C[C@@H](F)C5=CC(=O)C=C[C@]5(C)[C@@]4(F)[C@@H](O)C[C@]3(C)[C@]2(C(=O)CO)O1
inactive: [6] | [7]

COC(=O)C1=C(C)NC(C)=C(C(=O)OCCN2CCN(C(c3ccccc3)c3ccccc3)CC2)C1c1cccc([N+](=O)[O-])c1 (stereo not given)
active: [1] 4780 nM | [2] 4260 nM | [10] 5360 nM | [3] 4780 nM | [4] 3790 nM | [5] 4780 nM | [6] 1690 nM | [7] 1780 nM | [8] 3790 nM | [9] 1690 nM

COc1cc(C(=O)NS(=O)(=O)c2ccccc2C)ccc1Cc1cn(C)c2ccc(NC(=O)OC3CCCC3)cc12
inactive: [1] | [10] | [4] | [5] | [7]

CC[C@H]1CN2CCc3cc(OC)c(OC)cc3[C@H]2C[C@@H]1C[C@@H]1NCCc2cc(OC)c(OC)cc21
active: [1] 269 nM | [2] 379 nM | [10] 379 nM | [3] 757 nM | [4] 478 nM | [5] 379 nM | [6] 379 nM | [7] 316 nM | [8] 379 nM | [9] 338 nM

C[C@H]1C[C@@H]2[C@@H]([C@@H](O)C[C@@]3(C)[C@H]2CC[C@]3(O)C(=O)CO)[C@@]2(C)C=CC(=O)C=C12
inactive: [1] | [10] | [3] | [4] | [5] | [6] | [7] | [8] | [9]

O=c1[nH]c(=O)n(C2CCCO2)cc1F (stereo not given)
inactive: [1] | [2] | [10] | [3] | [4] | [5] | [6] | [7] | [8] | [9]

O=C(O)CO.[NH2-].[NH2-].[Pt+2]
inactive: [1] | [2] | [10] | [3] | [4] | [5] | [6] | [7] | [8]

CC=CC1=C(C(=O)O)N2C(=O)[C@H](NC(=O)[C@H](N)c3ccc(O)cc3)[C@@H]2SC1
inactive: [1] | [2] | [10] | [3] | [4] | [5] | [6] | [7] | [8]
